Experiment [1] deals with Estrogen receptor beta (Homo sapiens) (UniProt Q92731). Nature of the experiment: qHTS assay to identify small molecule agonists of the estrogen receptor beta (ER-beta) signaling pathway (AID 1259377; active = well fitted activation curve with a large enough effect in the signal ratio in the repeat runs, not every such curve was filed as active; the % refers to the signal ratio). A digest of the protocol:
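qHTS in ER-beta-UAS-bla HEK293T cells: 6 hr settling, then 16 hr compound at 37C, then LiveBLAzer substrate 2 h at RT before fluorescence reading.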

Experiment [2] in a line: qHTS assay to identify small molecule agonists of the androgen receptor (AR) signaling pathway in the presence of an antagonist - cell viability counter screen (AID 1259379).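 Also: MDA-kb2 human breast cancer cells carrying an MMTV luciferase reporter; series mostly up to about 92 µM; nearly all actives have a fitted effect of over 25% in size.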 In outline:
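In MDA-kb2 cells (human breast carcinoma, MMTV-luciferase), compounds at 15 concentrations plus 3.0uM nilutamide; 16 hr, 37C, 0% CO2; CellTiter-Fluor fluorescence read for viability.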
(In general: In qHTS, concentration-response curves come from the screen itself.)

Experiment [3] is described as follows: qHTS assay to identify small molecule antagonists of the estrogen receptor beta (ER-beta) signaling pathway - cell viability counter screen (AID 1259382).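 Also: HEK293T cells carrying ER-beta-UAS-bla reporter stimulated with estradiol; series mostly up to about 92 µM; nearly all actives have a fitted effect of over 55% in size.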 A digest of the protocol: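 Tox21 10K library tested in qHTS format on ER-beta-bla HEK293T cells stimulated with 1nM E2; 16 hr treatment at 37C. Same-well CellTiter-Glo luminescence served as the cell viability measure.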

Experiment [4] can be described thus: qHTS assay to identify small molecule agonists or antagonists of the thyroid stimulating hormone receptor (TSHR) signaling pathway - wild type cell line counter screen (AID 1259384; calls by dose curve). A digest of the protocol: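 Counter screen in untransfected Hek293: compounds (15-point titration, triplicate) plus phosphodiesterase inhibitor Ro20-1724 added after 18 h plating; 30 min RT. Intracellular cAMP via competitive d2/cryptate immunoassay, 1 h incubation.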

Experiment [5] deals with Thyrotropin receptor (Homo sapiens) (UniProt P16473). Nature of the experiment: qHTS assay to identify small molecule antagonists of the thyroid stimulating hormone receptor (TSHR) signaling pathway (AID 1259385; calls by dose curve; also: nearly all actives have a fitted effect of over 20% in size). In outline: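 Antagonist mode: compound-treated TSHR-expressing HEK293 cells were stimulated with 1.5 ng/mL TSH (final) in presence of Ro20-1724 for 30 min at RT. HTRF cAMP detection after 1 h; each compound tested at 15 concentrations, triplicate.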
Sequence of Thyrotropin receptor (Homo sapiens) (P16473 whole entry, looked up): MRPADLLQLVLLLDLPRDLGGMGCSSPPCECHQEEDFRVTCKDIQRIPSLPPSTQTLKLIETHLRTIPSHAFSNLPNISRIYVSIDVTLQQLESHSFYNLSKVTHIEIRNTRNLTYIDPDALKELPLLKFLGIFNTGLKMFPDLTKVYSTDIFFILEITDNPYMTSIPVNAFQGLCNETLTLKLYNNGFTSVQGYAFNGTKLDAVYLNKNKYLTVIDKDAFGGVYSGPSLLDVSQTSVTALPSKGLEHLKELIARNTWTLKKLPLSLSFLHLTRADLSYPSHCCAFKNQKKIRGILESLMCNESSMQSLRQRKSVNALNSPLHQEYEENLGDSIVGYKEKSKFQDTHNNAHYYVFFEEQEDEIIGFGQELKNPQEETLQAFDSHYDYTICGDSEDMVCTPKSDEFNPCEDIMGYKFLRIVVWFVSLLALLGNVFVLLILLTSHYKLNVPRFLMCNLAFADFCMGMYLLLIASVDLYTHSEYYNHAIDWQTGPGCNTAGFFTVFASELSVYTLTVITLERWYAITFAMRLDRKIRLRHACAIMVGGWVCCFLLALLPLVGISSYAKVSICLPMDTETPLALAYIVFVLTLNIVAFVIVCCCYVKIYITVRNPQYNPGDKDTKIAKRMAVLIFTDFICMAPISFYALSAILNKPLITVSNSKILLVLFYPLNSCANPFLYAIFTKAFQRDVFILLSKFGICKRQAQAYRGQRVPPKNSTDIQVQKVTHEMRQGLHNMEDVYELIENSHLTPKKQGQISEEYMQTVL

Experiment [6] in a line: qHTS assay to identify small molecule agonists of the estrogen receptor alpha (ER-alpha) signaling pathway in the presence of an antagonist - cell viability counter screen (AID 1259386).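 Also: series mostly up to about 92 µM; cells exposed to compounds for 22 h at 37 °C before the viability read; nearly all actives have a fitted effect of over 30% in size.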 In outline: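 Fluorescent CellTiter-Fluor viability signal from VM7Luc4E2 cells, with the reagent added during the final hour of a 22hr compound exposure at 37C in the presence of 10.0nM ICI-182,780.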

Experiment [7] addresses Progesterone receptor (Homo sapiens) (UniProt P06401). The experiment can be described thus: qHTS assay to identify small molecule agonists of the progesterone receptor (PR) signaling pathway (AID 1346784; calls by dose curve; also: nearly all actives have a fitted effect of over 30% in size). A digest of the protocol: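 Fluorescence from LiveBLAzer B/G FRET substrate cleavage (2 hr, RT) reported PR activation in PR-UAS-bla HEK 293T cells treated 16 hr at 37C/5% CO2 with compounds; medium contained 2% charcoal-stripped FBS.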

The target is the same in experiment [8]. Nature of the experiment: qHTS assay to identify small molecule antagonists of the progesterone receptor (PR) signaling pathway (AID 1346795; active = well fitted inhibition curve with a large enough effect in the signal ratio in the repeat runs, not every such curve was filed as active; the % refers to the signal ratio; also: potency is read from the fitted curve at half-maximal effect). In outline: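 Fluorescence intensity measured 2 hr after adding beta-lactamase FRET substrate to PR-UAS-bla HEK293T cells that had been co-treated 16 hr with compound and 1 nM R5020 (final concentration) in 2% charcoal-stripped FBS.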

Experiment [9] is described as follows: qHTS assay to identify small molecule antagonists of the progesterone receptor (PR) signaling pathway - cell viability counter screen (AID 1346798). Also: series mostly up to about 92 µM; nearly all actives have a fitted effect of over 50% in size. In outline:
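CellTiter-Glo luminescence; PR-UAS-bla HEK293T, 3,000 cells/well; compound + R5020, 16 hr, 37C/5% CO2; 30 min RT before read.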

Experiment [10] is described as follows: qHTS assay to identify small molecule agonists of the progesterone receptor (PR) signaling pathway - cell viability counter screen (AID 1346799; calls by dose curve; also: nearly all actives have a fitted effect of over 45% in size). A digest of the protocol:
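In parallel with the beta-lactamase readout, cytotoxicity toward PR-UAS-bla HEK293T cells was measured by CellTiter-Glo luminescence following 16 hr compound incubation in 2% charcoal-stripped FBS medium.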

A short description of experiment [11]: qHTS assay to identify small molecule antagonists of the TGF-beta/Smad signaling pathway - cell viability counter screen (AID 1346824). Also: nearly all actives have a fitted effect of over 50% in size. In outline:
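Cytotoxicity counter-screen run in the same wells as the beta-lactamase Smad reporter read: CellTiter-Glo luminescence after 30 min at room temperature. HEK 293T SBE-bla cells had 5 hr compound exposure at 37 C with TGF-beta1 (0.25 ng/mL stock).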

Experiment [12] can be described thus: qHTS assay to identify small molecule agonists of the TGF-beta/Smad signaling pathway - cell viability counter screen (AID 1346829). Also: top concentration of the series differs between compounds; nearly all actives have a fitted effect of over 45% in size. A digest of the protocol:
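CellTiter-Glo luminescence readout; SBE-bla HEK 293T cells, overnight plating, compound 5 hr at 37 C/5% CO2, then bla substrate 2 hr RT, then CellTiter-Glo 30 min RT.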

Experiment [13] in a line: qHTS assay to identify small molecule agonists of the TGF-beta/Smad signaling pathway (AID 1346859; active = well fitted activation curve with a large enough effect in the signal ratio in the repeat runs, not every such curve was filed as active; the % refers to the signal ratio; also: series mostly up to about 77 µM). A digest of the protocol:
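After overnight seeding, SBE-bla HEK 293T cells are dosed with compounds in DMSO and kept 5 hr at 37 C, 5% CO2. LiveBLAzer-type FRET substrate is then applied for 2 hr at room temperature.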

Experiment [14] addresses Thyrotropin-releasing hormone receptor (Homo sapiens) (UniProt P34981). Nature of the experiment: qHTS assay to identify small molecule antagonists of the thyrotropin-releasing hormone receptor (TRHR) signaling pathway (AID 1346877; active = well fitted inhibition curve with a large enough effect in the repeat runs, not every such curve was filed as active; also: series mostly up to about 51 µM). A digest of the protocol: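 In this cell-based calcium flux format, HEK293 cells expressing TRHR received test compound for 5 min before the agonist TRH (1 nM final). Dye loading lasted 2 h at 37 °C.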

Experiment [15] has the same target. The experiment can be described thus: qHTS assay to identify small molecule agonists of the thyrotropin-releasing hormone receptor (TRHR) signaling pathway (AID 1346891; calls by dose curve; also: series mostly up to about 58 µM). In outline:
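Compounds were tested as agonists at 15 concentrations, in triplicate, on TRHR-Hek293 cells; calcium-sensitive dye fluorescence was recorded for 3 min following addition.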

The nature of experiment [16]: Human pregnane X receptor (PXR) small molecule agonists, qHTS cell viability counter screen (AID 1346977). Also: nearly all actives have a fitted effect of over 50% in size. In outline:
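Viability counter screen: CellTiter-Fluor signal in PXR-Luc HepG2 cells, 24hr compound exposure, 37C, 5% CO2.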

The nature of experiment [17]: qHTS assay to identify small molecule agonists of the estrogen receptor beta (ER-beta) signaling pathway - cell viability counter screen (AID 1259380). Also: nearly all actives have a fitted effect of over 30% in size. A digest of the protocol: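 Viability of ER-beta-UAS-bla HEK293T cells was determined by CellTiter-Glo luminescence following 16 hr treatment with test compounds at 37C.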
In experiment [18] the target is Androgen receptor (Homo sapiens) (UniProt P10275). Nature of the experiment: qHTS assay to identify small molecule agonists of the androgen receptor (AR) signaling pathway in the presence of an antagonist (AID 1259381; calls by dose curve; also: nearly all actives have a fitted effect of over 15% in size). In outline: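 Here, 15-concentration compound series were pin-transferred onto MDA-kb2 MMTV-luciferase cells already dosed with nilutamide (3.0uM final). After 16hr at 37C, ONE-Glo was added and luminescence read 30min later at room temperature.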
Sequence of Androgen receptor (Homo sapiens) (P10275 whole entry, looked up): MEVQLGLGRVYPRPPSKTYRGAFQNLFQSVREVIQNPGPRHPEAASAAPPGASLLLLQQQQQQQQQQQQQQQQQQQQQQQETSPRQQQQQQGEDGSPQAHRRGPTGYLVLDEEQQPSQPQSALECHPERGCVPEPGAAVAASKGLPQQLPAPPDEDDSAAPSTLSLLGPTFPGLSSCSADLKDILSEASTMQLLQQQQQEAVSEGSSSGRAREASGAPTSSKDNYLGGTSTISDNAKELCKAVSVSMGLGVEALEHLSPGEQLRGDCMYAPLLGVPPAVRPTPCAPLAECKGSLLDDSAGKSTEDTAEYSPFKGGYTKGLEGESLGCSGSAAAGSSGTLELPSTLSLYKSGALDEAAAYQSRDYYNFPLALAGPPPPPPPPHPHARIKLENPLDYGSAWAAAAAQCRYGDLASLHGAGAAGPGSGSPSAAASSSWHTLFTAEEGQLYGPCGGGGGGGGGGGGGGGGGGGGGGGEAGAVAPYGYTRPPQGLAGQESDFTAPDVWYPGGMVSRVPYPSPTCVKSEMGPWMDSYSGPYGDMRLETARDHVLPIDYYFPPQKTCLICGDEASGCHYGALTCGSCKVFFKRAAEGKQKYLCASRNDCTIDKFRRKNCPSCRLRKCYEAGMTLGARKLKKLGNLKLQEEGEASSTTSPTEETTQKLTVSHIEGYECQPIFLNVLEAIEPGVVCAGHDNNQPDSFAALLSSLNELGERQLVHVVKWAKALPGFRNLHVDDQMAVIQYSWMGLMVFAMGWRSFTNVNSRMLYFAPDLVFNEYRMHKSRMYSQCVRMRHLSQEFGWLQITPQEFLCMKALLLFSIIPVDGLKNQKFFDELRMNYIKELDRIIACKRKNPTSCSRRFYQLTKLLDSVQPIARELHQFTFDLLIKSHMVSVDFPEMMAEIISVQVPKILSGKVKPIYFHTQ

In experiment [19] the target is Estrogen receptor (Homo sapiens) (UniProt P03372). The experiment can be described thus: qHTS assay to identify small molecule agonists of the estrogen receptor alpha (ER-alpha) signaling pathway in the presence of an antagonist (AID 1259383; calls by dose curve; also: top concentration of the series differs between compounds; nearly all actives have a fitted effect of over 15% in size). A digest of the protocol:
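In VM7Luc4E2 cells, 4,000 per well, compounds at 15 concentrations were co-incubated 22hr at 37C with 10.0nM final ICI-182,780. Luminescence from the stably transfected 4×ERE-luciferase reporter was recorded 30min after ONE-Glo addition.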

Here are results for nine molecules from PubChem BioAssay (Tox21).

Unmarked numbers belong to inactive results. Records with an inconclusive call do not appear. Calls of active or inactive are those of the source. Unless noted, calls follow the shape of the dose curve; as a rule, active = well fitted curve in the direction sought with a large enough effect in the repeat runs; inconclusive = weak or mixed curves; inactive = no such curve, though single readings can be large; an effect the other way counts as inactive or inconclusive.

Sequence of Estrogen receptor beta (Homo sapiens) (Q92731 whole entry, looked up): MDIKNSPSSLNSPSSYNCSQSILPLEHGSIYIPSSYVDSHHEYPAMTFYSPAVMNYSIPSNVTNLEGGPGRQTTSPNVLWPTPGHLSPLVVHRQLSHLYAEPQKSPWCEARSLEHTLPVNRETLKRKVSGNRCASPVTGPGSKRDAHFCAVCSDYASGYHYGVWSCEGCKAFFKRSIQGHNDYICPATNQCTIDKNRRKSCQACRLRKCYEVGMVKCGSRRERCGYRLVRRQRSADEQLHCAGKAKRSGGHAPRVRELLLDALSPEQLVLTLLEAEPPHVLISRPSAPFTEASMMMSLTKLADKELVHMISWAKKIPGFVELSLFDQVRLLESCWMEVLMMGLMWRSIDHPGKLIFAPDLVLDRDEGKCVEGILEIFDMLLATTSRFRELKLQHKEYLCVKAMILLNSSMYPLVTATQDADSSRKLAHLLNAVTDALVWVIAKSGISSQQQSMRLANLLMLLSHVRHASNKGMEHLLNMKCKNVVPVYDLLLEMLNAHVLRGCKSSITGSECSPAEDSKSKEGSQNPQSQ
Sequence of Progesterone receptor (Homo sapiens) (P06401 whole entry, looked up): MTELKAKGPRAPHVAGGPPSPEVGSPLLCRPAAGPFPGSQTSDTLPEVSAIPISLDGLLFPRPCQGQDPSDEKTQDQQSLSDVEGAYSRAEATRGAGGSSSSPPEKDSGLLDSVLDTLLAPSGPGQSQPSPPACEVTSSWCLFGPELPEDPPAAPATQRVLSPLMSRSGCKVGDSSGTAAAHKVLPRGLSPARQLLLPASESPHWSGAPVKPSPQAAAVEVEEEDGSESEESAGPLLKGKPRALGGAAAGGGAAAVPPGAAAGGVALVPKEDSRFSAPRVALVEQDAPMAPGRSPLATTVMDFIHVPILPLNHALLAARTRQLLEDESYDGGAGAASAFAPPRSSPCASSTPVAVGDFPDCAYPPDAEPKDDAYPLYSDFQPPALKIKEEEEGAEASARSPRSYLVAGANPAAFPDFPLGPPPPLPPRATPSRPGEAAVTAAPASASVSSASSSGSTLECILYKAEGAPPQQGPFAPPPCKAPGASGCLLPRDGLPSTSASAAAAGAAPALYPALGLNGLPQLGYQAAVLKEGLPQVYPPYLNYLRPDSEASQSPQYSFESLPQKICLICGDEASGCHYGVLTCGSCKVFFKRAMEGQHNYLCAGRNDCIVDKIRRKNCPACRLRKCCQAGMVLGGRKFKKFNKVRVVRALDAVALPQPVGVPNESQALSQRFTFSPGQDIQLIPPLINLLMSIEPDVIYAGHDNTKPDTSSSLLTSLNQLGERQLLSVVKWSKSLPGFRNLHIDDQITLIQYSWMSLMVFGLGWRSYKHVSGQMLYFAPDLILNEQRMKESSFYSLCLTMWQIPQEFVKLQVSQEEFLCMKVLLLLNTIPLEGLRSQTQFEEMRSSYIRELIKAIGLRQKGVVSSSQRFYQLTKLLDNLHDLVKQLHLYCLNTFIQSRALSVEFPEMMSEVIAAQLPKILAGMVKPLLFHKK
Sequence of Estrogen receptor (Homo sapiens) (P03372 whole entry, looked up): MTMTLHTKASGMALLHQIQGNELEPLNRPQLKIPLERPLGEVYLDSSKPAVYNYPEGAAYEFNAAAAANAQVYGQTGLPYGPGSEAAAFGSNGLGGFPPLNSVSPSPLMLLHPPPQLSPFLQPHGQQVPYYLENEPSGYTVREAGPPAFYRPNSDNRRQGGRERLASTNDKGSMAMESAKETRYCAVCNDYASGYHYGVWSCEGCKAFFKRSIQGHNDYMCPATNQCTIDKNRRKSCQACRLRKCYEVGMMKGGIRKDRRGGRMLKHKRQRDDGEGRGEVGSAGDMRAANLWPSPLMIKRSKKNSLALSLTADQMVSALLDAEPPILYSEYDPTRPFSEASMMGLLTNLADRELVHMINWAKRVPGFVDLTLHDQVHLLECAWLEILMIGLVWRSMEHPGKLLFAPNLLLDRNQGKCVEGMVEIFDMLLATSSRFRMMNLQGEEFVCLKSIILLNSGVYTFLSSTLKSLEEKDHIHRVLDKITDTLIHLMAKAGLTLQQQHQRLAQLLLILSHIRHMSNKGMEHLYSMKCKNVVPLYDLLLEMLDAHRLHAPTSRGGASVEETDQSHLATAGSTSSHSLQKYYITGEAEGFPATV
Sequence of Thyrotropin-releasing hormone receptor (Homo sapiens) (P34981 whole entry, looked up): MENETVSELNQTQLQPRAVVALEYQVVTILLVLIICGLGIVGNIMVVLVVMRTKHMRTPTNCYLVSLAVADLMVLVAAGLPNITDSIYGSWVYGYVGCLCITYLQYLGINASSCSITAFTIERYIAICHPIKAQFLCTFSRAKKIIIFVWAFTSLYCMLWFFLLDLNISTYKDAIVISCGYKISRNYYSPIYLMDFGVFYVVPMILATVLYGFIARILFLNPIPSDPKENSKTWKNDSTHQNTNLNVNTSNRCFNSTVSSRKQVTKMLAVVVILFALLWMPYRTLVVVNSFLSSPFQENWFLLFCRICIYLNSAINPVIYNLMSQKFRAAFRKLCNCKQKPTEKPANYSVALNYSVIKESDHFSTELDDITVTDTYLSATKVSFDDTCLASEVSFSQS

Take `c1ccc2sc(SN3CCOCC3)nc2c1`: the Potency result in experiment [1], in experiment [2], in [6], in experiment [7], in [8] and in experiment [9] was “inactive” in each case. For the same molecule, the Potency result in experiment [10], in experiment [15] and in experiment [16] was “inactive” throughout. For the same molecule, the outcome in experiment [3], in [4], in [5], in [11], in [12] and in [13] was inactive. In addition, the result in experiment [14] was inactive.
Take `C=C[Si](OC(C)=O)(OC(C)=O)OC(C)=O`: the Potency entry in experiment [2], in experiment [17], in [18], in experiment [6], in [7] and in experiment [8] was “inactive” each time. The Potency result in experiment [10], in experiment [15] and in experiment [16] was “inactive” throughout. Also, the molecule was called inactive in experiment [3], in experiment [19], in [4], in [5], in experiment [11] and in [12]. The result in experiment [13] and in experiment [14] was inactive.
Regarding `Cc1nc(C2CCCCC2)c(-c2ccc(S(N)(=O)=O)c(F)c2)o1`, the Potency entry in [1], in experiment [2], in experiment [6], in [7], in [15] and in [16] was “inactive” in each case. Moreover, the call in [3], in [19], in [4], in experiment [5], in experiment [11] and in experiment [12] was inactive. Further, the molecule was classed as inactive in experiment [13] and in [14]. Besides, the Potency in experiment [8] is 26.6 µM (active).
`Cc1ccc(C(=O)c2ccc(CC(=O)O)n2C)cc1`: the Potency entry in [2], in experiment [17], in [18], in [6], in experiment [7] and in experiment [9] was “inactive” in each case. Moreover, the Potency result in experiment [10], in [15] and in experiment [16] was “inactive” in each case. For the same molecule, the result in experiment [3], in experiment [4], in experiment [5], in experiment [11] and in [14] was inactive.
Take `Cc1ncc([C@@H](CCCCCCc2ccc3c(n2)NCCC3)CC(=O)O)cn1`: the Potency entry in experiment [1], in experiment [2], in experiment [7], in [9], in [15] and in experiment [16] was “inactive” in each case. The outcome in experiment [3], in experiment [19], in [11], in experiment [12], in [13] and in [14] was inactive.
For `CC(C)c1ccc2ncccc2c1`, the Potency result in experiment [1], in experiment [2], in [17], in experiment [6], in [7] and in experiment [9] was “inactive” in each case. The Potency entry in experiment [10] and in experiment [16] was “inactive” each time. Also, the molecule was classed as inactive in experiment [3], in experiment [11], in experiment [12] and in [13].
Consider `N[C@@H](CCC(=O)O)C(=O)O`, for which the Potency entry in [2], in experiment [17], in experiment [6], in experiment [7], in experiment [8] and in experiment [9] was “inactive” throughout. Besides, the Potency entry in experiment [10], in experiment [15] and in [16] was “inactive” in each case. The result in experiment [3], in experiment [19], in [4], in [5], in experiment [11] and in [12] was inactive. Besides, the outcome in [13] and in experiment [14] was inactive.
`Nc1ccn([C@@H]2O[C@H](CO)[C@@H](O)C2(F)F)c(=O)n1`: the Potency entry in [1], in experiment [2], in experiment [6], in experiment [8], in [10] and in experiment [16] was “inactive” throughout. The molecule was classed as inactive in experiment [3], in experiment [4], in [5], in experiment [11] and in experiment [13].
Turning to `CC(C)NNC(=O)c1ccncc1`, the Potency result in experiment [2], in experiment [17], in experiment [18], in [6], in experiment [7] and in experiment [8] was “inactive” in each case. In addition, the Potency result in [9], in experiment [10] and in experiment [16] was “inactive” in each case. Moreover, the result in experiment [3], in [4], in experiment [5], in experiment [11], in experiment [12] and in experiment [13] was inactive.
